# Experimental data from PMC7862700, “An all-to-all approach to the identification of sequence-specific readers for epigenetic DNA modifications on cytosine”.
# How the values were obtained:
# Test in all cases: DAPPL (digital affinity profiling via proximity ligation, sequencing); 10 mM Tris-HCl pH 7.5, 50 mM NaCl, 1 mM DTT, 4% glycerol, room temperature, 30 min; GST-TFs on glutathione beads, 16-mer random dsDNA library, 0.1% formaldehyde crosslink after washing; high values mean tight binding
# [1] = target: T1, FEV (Homo sapiens, UniProt Q99581 1-238); conditions: protein: recombinant; tags: N-terminal GST; dsDNA, one strand shown
# T1 sequence: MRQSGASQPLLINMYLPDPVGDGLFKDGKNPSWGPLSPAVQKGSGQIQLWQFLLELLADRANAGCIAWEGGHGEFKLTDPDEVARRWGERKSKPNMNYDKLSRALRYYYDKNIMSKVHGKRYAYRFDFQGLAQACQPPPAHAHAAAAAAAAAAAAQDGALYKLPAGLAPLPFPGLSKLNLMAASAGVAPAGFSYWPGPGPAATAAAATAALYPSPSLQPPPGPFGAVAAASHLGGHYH
# In short: (§1)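 Human transcription factors carrying a GST fusion were produced in yeast, bound to glutathione beads, tagged with DNA barcodes and pooled together with a tag-only sample. Each pool was held with 200 nmole of a random double-stranded 16-mer DNA library in Tris/NaCl/DTT/glycerol buffer for 30 min at room temperature, then washed, crosslinked in 0.1% formaldehyde, proximity-ligated with BsaI/T4 ligase (1 h, 37 °C), PCR-amplified and sequenced on an Illumina NextSeq500. Binding signal is the read frequency of each hexamer for a given factor divided by its frequency in the tag-only sample.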
# [2] = target: T2, ELF5 (Homo sapiens, UniProt Q9UKW6-2 1-255); conditions: protein: recombinant; tags: N-terminal GST; dsDNA, one strand shown
# T2 sequence: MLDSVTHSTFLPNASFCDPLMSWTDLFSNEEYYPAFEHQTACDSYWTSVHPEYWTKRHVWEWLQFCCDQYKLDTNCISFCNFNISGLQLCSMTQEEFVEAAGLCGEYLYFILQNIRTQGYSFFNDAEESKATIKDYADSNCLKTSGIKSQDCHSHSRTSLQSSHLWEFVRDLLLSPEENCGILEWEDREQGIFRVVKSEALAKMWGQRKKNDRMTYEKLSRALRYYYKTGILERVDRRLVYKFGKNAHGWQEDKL
# In short: as §1
# [3] = target: SPI1 (Homo sapiens, UniProt P17947 1-270); conditions: protein: recombinant; tags: N-terminal GST; dsDNA, one strand shown
# In short: as §1
# [4] = target: T3, ETV2 (Homo sapiens, UniProt O00321 1-342); conditions: protein: recombinant; tags: N-terminal GST; dsDNA, one strand shown
# T3 sequence: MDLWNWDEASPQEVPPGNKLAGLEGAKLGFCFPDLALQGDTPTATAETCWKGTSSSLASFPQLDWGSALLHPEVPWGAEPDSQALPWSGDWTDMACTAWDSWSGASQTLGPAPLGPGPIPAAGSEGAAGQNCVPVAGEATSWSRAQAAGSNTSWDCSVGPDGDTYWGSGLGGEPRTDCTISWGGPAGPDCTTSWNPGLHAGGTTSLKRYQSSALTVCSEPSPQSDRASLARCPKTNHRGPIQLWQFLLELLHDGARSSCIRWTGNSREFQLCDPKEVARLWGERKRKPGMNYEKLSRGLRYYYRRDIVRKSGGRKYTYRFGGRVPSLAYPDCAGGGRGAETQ
# In short: as §1
# [5] = target: CRX (Homo sapiens, UniProt O43186 1-299); conditions: protein: recombinant; tags: N-terminal GST; dsDNA, one strand shown
# In short: as §1
# [6] = target: HSF1 (Homo sapiens, UniProt Q00613 1-529); conditions: protein: recombinant; tags: N-terminal GST; chain copies: 3; dsDNA, one strand shown
# In short: as §1
# Chain of CRX (O43186 whole entry): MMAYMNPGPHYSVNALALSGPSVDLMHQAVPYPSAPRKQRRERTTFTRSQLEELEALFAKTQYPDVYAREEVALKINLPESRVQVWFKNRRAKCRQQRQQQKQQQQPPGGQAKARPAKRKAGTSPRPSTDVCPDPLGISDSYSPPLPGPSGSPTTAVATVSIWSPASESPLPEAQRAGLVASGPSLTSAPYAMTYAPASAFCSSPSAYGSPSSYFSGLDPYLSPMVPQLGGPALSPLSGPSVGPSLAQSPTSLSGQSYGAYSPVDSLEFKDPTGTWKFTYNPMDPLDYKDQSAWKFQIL
# Chain of HSF1 (Q00613 whole entry): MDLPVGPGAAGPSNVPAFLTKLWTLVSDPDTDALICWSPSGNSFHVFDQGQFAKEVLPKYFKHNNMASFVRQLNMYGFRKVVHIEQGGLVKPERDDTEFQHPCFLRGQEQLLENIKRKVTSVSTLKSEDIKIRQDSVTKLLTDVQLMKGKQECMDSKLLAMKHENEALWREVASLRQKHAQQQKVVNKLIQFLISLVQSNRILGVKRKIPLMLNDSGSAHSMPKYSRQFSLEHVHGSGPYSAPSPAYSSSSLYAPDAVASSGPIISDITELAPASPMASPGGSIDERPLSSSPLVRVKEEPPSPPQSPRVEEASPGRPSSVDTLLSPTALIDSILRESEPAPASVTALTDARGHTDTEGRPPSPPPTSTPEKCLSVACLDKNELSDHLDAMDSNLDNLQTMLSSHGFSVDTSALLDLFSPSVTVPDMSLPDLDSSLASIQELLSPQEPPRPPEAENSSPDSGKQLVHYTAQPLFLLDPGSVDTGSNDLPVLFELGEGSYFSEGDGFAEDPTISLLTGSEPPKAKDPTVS
sequence,measurement,setting,value
CGCGCC,binding signal,[1],"1.08 fold enrichment (6-mer frequency, TF over GST control)"
same,binding signal,[2],"1.03 fold enrichment (6-mer frequency, TF over GST control)"
GCAGCT,binding signal,[3],"1 fold enrichment (6-mer frequency, TF over GST control)"
same,binding signal,[1],"1.09 fold enrichment (6-mer frequency, TF over GST control)"
same,binding signal,[4],"1.06 fold enrichment (6-mer frequency, TF over GST control)"
same,binding signal,[5],"1 fold enrichment (6-mer frequency, TF over GST control)"
TGGAAG,binding signal,[3],"1.08 fold enrichment (6-mer frequency, TF over GST control)"
same,binding signal,[6],"1.56 fold enrichment (6-mer frequency, TF over GST control)"
same,binding signal,[2],"1.07 fold enrichment (6-mer frequency, TF over GST control)"
TGCAGC,binding signal,[3],"1.02 fold enrichment (6-mer frequency, TF over GST control)"
same,binding signal,[1],"1.08 fold enrichment (6-mer frequency, TF over GST control)"
same,binding signal,[4],"1.12 fold enrichment (6-mer frequency, TF over GST control)"
AGTGCA,binding signal,[3],"1.47 fold enrichment (6-mer frequency, TF over GST control)"
same,binding signal,[1],"1.15 fold enrichment (6-mer frequency, TF over GST control)"
same,binding signal,[4],"1.04 fold enrichment (6-mer frequency, TF over GST control)"
same,binding signal,[2],"1.1 fold enrichment (6-mer frequency, TF over GST control)"
CATAAG,binding signal,[6],"1.13 fold enrichment (6-mer frequency, TF over GST control)"
same,binding signal,[5],"1.42 fold enrichment (6-mer frequency, TF over GST control)"
TGGGTG,binding signal,[3],"1 fold enrichment (6-mer frequency, TF over GST control)"
same,binding signal,[2],"1.04 fold enrichment (6-mer frequency, TF over GST control)"
GTTACC,binding signal,[3],"1.12 fold enrichment (6-mer frequency, TF over GST control)"
same,binding signal,[1],"1.07 fold enrichment (6-mer frequency, TF over GST control)"
same,binding signal,[2],"1.11 fold enrichment (6-mer frequency, TF over GST control)"
CAATGT,binding signal,[1],"1 fold enrichment (6-mer frequency, TF over GST control)"
GTACTG,binding signal,[3],"1.04 fold enrichment (6-mer frequency, TF over GST control)"
ACTGGT,binding signal,[3],"1.1 fold enrichment (6-mer frequency, TF over GST control)"
same,binding signal,[4],"1.08 fold enrichment (6-mer frequency, TF over GST control)"
same,binding signal,[2],"1.03 fold enrichment (6-mer frequency, TF over GST control)"
ACTCAG,binding signal,[1],"1.02 fold enrichment (6-mer frequency, TF over GST control)"
same,binding signal,[4],"1.09 fold enrichment (6-mer frequency, TF over GST control)"
GAACTG,binding signal,[3],"1.2 fold enrichment (6-mer frequency, TF over GST control)"
same,binding signal,[4],"1.02 fold enrichment (6-mer frequency, TF over GST control)"
same,binding signal,[2],"1.01 fold enrichment (6-mer frequency, TF over GST control)"
AGCTCG,binding signal,[1],"1.03 fold enrichment (6-mer frequency, TF over GST control)"
same,binding signal,[6],"1.02 fold enrichment (6-mer frequency, TF over GST control)"
same,binding signal,[4],"1 fold enrichment (6-mer frequency, TF over GST control)"
CGCGCG,binding signal,[4],"1.05 fold enrichment (6-mer frequency, TF over GST control)"
GCAATC,binding signal,[3],"1.02 fold enrichment (6-mer frequency, TF over GST control)"
same,binding signal,[1],"1.05 fold enrichment (6-mer frequency, TF over GST control)"
same,binding signal,[6],"1.01 fold enrichment (6-mer frequency, TF over GST control)"
same,binding signal,[4],"1.05 fold enrichment (6-mer frequency, TF over GST control)"
same,binding signal,[5],"1 fold enrichment (6-mer frequency, TF over GST control)"
AGTCCC,binding signal,[3],"1.26 fold enrichment (6-mer frequency, TF over GST control)"
same,binding signal,[1],"1.09 fold enrichment (6-mer frequency, TF over GST control)"
same,binding signal,[2],"1.06 fold enrichment (6-mer frequency, TF over GST control)"
GTCTAT,binding signal,[3],"1.03 fold enrichment (6-mer frequency, TF over GST control)"
same,binding signal,[4],"1 fold enrichment (6-mer frequency, TF over GST control)"
same,binding signal,[2],"1.08 fold enrichment (6-mer frequency, TF over GST control)"
TGGAAC,binding signal,[1],"1.02 fold enrichment (6-mer frequency, TF over GST control)"
same,binding signal,[6],"1.86 fold enrichment (6-mer frequency, TF over GST control)"
GAAGCC,binding signal,[1],"1.05 fold enrichment (6-mer frequency, TF over GST control)"
same,binding signal,[4],"1.04 fold enrichment (6-mer frequency, TF over GST control)"
same,binding signal,[2],"1.07 fold enrichment (6-mer frequency, TF over GST control)"
GTACGA,binding signal,[3],"1.05 fold enrichment (6-mer frequency, TF over GST control)"
same,binding signal,[1],"1.01 fold enrichment (6-mer frequency, TF over GST control)"
same,binding signal,[4],"1.07 fold enrichment (6-mer frequency, TF over GST control)"
same,binding signal,[2],"1.03 fold enrichment (6-mer frequency, TF over GST control)"
GCCCCG,binding signal,[3],"1.08 fold enrichment (6-mer frequency, TF over GST control)"
same,binding signal,[1],"1.12 fold enrichment (6-mer frequency, TF over GST control)"
same,binding signal,[4],"1.06 fold enrichment (6-mer frequency, TF over GST control)"
CAGCCC,binding signal,[3],"1.03 fold enrichment (6-mer frequency, TF over GST control)"
same,binding signal,[1],"1.13 fold enrichment (6-mer frequency, TF over GST control)"
same,binding signal,[4],"1.27 fold enrichment (6-mer frequency, TF over GST control)"
same,binding signal,[2],"1.01 fold enrichment (6-mer frequency, TF over GST control)"
CGCCCA,binding signal,[1],"1.02 fold enrichment (6-mer frequency, TF over GST control)"
AGCCAC,binding signal,[3],"1.03 fold enrichment (6-mer frequency, TF over GST control)"
same,binding signal,[1],"1.04 fold enrichment (6-mer frequency, TF over GST control)"
same,binding signal,[4],"1.07 fold enrichment (6-mer frequency, TF over GST control)"
ACACGG,binding signal,[2],"1.15 fold enrichment (6-mer frequency, TF over GST control)"
GCTAGA,binding signal,[6],"1.96 fold enrichment (6-mer frequency, TF over GST control)"
same,binding signal,[5],"1.15 fold enrichment (6-mer frequency, TF over GST control)"
GGGAAA,binding signal,[3],"1.05 fold enrichment (6-mer frequency, TF over GST control)"
same,binding signal,[6],"1.15 fold enrichment (6-mer frequency, TF over GST control)"
same,binding signal,[2],"1.42 fold enrichment (6-mer frequency, TF over GST control)"
CAAACA,binding signal,[3],"1.14 fold enrichment (6-mer frequency, TF over GST control)"
same,binding signal,[1],"1.1 fold enrichment (6-mer frequency, TF over GST control)"
same,binding signal,[4],"1.13 fold enrichment (6-mer frequency, TF over GST control)"
same,binding signal,[2],"1.11 fold enrichment (6-mer frequency, TF over GST control)"
CACAGC,binding signal,[1],"1.03 fold enrichment (6-mer frequency, TF over GST control)"
same,binding signal,[4],"1.05 fold enrichment (6-mer frequency, TF over GST control)"
ACGCTC,binding signal,[4],"1.02 fold enrichment (6-mer frequency, TF over GST control)"
AGTAAA,binding signal,[3],"1.22 fold enrichment (6-mer frequency, TF over GST control)"
same,binding signal,[6],"1.09 fold enrichment (6-mer frequency, TF over GST control)"
same,binding signal,[2],"1.06 fold enrichment (6-mer frequency, TF over GST control)"
AACGCA,binding signal,[3],"1.06 fold enrichment (6-mer frequency, TF over GST control)"
same,binding signal,[1],"1.11 fold enrichment (6-mer frequency, TF over GST control)"
same,binding signal,[4],"1.1 fold enrichment (6-mer frequency, TF over GST control)"
same,binding signal,[2],"1.04 fold enrichment (6-mer frequency, TF over GST control)"
GTCCGG,binding signal,[1],"1.15 fold enrichment (6-mer frequency, TF over GST control)"
same,binding signal,[2],"1.06 fold enrichment (6-mer frequency, TF over GST control)"
GACCGG,binding signal,[1],"2.09 fold enrichment (6-mer frequency, TF over GST control)"
same,binding signal,[2],"1.08 fold enrichment (6-mer frequency, TF over GST control)"
ATAGGG,binding signal,[3],"1.19 fold enrichment (6-mer frequency, TF over GST control)"
same,binding signal,[4],"1.08 fold enrichment (6-mer frequency, TF over GST control)"
same,binding signal,[2],"1.02 fold enrichment (6-mer frequency, TF over GST control)"
